Measurements published in PubChem BioAssay AID2073 (Sanford-Burnham Center for Chemical Genomics, 2009).
The campaign covered roughly 290,000 compounds. About 570 (0.2%) were called active. About 1% were inconclusive and are not listed. This is one part of a sample in which actives are shown more often than they occur. Cut-off read from the data, not from the text of the source: active = inhibition mostly above about 51% (no sharp cut-off); inconclusive = no clear call, values can overlap the other calls; inactive = mostly below about 53%.

Target: Voltage-dependent N-type calcium channel subunit alpha-1B (Homo sapiens) (UniProt Q00975)
Assay: disruptors of CaV2.2 binding to Mint1 – biochemical, HTRF (AID 2073)
Settings: HTRF protein-protein interaction, Mint1-CaV2.2, at 20 µM, stronger effect = higher value
[1] = measured here: average of repeat tests

Sequence of Voltage-dependent N-type calcium channel subunit alpha-1B (Homo sapiens) (Q00975 whole entry, looked up): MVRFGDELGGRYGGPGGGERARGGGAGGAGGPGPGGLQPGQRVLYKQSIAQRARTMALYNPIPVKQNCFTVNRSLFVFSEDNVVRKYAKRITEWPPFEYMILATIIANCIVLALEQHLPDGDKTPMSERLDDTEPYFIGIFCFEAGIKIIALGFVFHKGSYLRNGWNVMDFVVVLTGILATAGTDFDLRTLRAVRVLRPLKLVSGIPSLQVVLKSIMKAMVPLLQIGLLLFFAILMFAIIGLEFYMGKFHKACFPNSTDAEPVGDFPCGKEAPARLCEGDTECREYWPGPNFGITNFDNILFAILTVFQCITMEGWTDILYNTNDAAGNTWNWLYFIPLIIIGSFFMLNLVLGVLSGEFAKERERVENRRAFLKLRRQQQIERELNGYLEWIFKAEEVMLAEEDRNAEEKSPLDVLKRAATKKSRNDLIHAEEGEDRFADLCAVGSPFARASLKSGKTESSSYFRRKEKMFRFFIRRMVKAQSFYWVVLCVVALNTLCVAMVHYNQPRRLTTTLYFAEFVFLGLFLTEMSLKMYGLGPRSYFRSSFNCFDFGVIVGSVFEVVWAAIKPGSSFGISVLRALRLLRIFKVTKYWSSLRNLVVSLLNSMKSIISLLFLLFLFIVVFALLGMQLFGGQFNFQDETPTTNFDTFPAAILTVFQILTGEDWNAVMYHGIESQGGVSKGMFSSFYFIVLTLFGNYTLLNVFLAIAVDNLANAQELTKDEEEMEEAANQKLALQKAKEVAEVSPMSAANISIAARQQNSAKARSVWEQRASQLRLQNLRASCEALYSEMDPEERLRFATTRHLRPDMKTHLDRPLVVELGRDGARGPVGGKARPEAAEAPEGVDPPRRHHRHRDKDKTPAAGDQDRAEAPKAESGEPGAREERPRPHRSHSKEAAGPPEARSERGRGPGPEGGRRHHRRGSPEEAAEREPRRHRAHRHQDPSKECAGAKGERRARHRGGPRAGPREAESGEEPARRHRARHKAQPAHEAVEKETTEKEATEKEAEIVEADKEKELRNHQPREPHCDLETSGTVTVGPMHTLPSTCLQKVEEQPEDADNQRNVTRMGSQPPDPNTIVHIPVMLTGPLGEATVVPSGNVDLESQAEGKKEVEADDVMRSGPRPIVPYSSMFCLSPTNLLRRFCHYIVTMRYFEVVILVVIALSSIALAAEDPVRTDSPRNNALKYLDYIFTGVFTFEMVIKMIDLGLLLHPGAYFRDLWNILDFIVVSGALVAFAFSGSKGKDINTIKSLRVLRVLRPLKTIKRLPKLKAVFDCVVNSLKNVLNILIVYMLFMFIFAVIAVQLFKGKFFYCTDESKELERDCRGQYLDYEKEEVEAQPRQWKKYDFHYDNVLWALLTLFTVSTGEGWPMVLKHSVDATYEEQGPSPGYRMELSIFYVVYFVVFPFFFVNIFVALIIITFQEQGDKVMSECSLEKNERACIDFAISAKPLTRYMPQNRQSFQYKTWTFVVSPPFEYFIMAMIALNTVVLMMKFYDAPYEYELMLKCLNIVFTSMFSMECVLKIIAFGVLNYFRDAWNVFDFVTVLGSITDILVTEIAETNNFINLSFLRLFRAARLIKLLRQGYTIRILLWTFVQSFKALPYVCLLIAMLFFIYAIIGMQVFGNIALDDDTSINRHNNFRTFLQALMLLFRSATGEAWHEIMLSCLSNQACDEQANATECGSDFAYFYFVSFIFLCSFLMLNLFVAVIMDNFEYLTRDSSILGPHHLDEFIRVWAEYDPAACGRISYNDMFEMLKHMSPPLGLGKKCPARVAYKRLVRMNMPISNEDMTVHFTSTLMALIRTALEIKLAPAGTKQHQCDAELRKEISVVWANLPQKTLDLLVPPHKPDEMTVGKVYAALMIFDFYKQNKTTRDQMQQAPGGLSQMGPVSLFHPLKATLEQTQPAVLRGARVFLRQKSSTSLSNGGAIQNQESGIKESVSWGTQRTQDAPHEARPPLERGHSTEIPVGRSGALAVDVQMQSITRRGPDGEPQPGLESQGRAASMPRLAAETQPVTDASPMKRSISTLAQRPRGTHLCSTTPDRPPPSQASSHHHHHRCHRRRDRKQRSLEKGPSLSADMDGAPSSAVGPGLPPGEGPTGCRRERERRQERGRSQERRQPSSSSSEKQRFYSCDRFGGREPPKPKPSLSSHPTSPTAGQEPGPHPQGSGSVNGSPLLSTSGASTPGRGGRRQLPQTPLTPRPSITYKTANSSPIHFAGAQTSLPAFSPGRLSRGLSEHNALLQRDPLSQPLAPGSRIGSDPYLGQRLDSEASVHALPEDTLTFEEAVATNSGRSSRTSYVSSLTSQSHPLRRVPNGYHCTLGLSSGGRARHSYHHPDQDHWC

COc1ccc2oc(=Nc3ccccc3)c(-c3nc4ccccc4[nH]3)cc2c1
inhibition: 37.9% (inactive)

Oc1ccc(Br)cc1C=Nc1ccc2c3c(cccc13)CC2
inhibition: 53.5% (active)

C=CCN1C(=O)N/C(=C/c2ccc(N3CCOCC3)o2)C1=O
inhibition: 55.4% (inactive) | inhibition [1]: 7.9%

N#CC1=C(N)Nc2ncnn2C1c1ccc([N+](=O)[O-])cc1 (configuration not stated)
inhibition: -11.4% (inactive)

NNC(=O)c1cccc(O)c1
inhibition: 19.5% (inactive)

Cc1ccc(C)c(N2CCN(C(=O)c3ccc4nc(-c5ccco5)c(-c5ccco5)nc4c3)CC2)c1
inhibition: 56.6% (inactive) | inhibition [1]: 15.5%

CC1=CC(=O)c2ccccc2C1=O
inhibition: -11.2% (inactive)

CCCCOc1ccc(-c2cc(C(F)(F)F)c(C#N)c(SCC(=O)O)n2)cc1
inhibition: 60.7% (active)

C=CCOc1ccc(/C=C2\SC(N)=NC2=O)cc1OC
inhibition: 10.2% (inactive)

C/C(CC(=O)Nc1ccc2c(c1)OCCO2)=N\NC(=O)COc1ccccc1
inhibition: 1.2% (inactive)

CCCCn1ccnc1C
inhibition: -1.1% (inactive)

O=C(O)C1Nc2c(Cl)cc(Cl)cc2C2C=CCC12 (configuration not stated)
inhibition: 51.5% (active)

CCc1c(C(C)S(=O)(=O)c2ccccc2)[nH]c(=O)n1CC (configuration not stated)
inhibition: -7.8% (inactive)

Cc1ccc(C(=O)NCCc2nnc3ccc(SCC(=O)Nc4c(C)cc(C)cc4C)nn23)cc1
inhibition: 8.7% (inactive)

CCC(C)(C)n1nnnc1C(c1cc2ccc(OC)cc2[nH]c1=O)N1CCc2ccccc2C1 (configuration not stated)
inhibition: 56.9% (active)

O=C(COc1ccccc1Cl)c1ccc[nH]1
inhibition: 53.6% (active)

COc1c(S(=O)(=O)NCCCn2ccnc2)ccc(Cl)c1Cl
inhibition: -0.3% (inactive)

CCN(CC)C(=O)C(=O)Nc1ccc(OC)c(Cl)c1
inhibition: 1.5% (inactive)

O=C(COc1ccc(Cl)cc1Cl)c1ccc[nH]1
inhibition: 21.1% (inactive)

Cc1ccc2[nH]c(=O)c(CNC(C)C)cc2c1
inhibition: 15.1% (inactive)

COc1cc(/C=C(\C#N)c2nc(-c3cc4ccccc4oc3=O)cs2)ccc1O
inhibition: 23.3% (inactive)

Cc1ccc(N=C2CSC(=O)N2)cc1
inhibition: -2.7% (inactive)

CCNc1ccc(Br)cc(C(=O)/C=C/c2ccc(Cl)cc2Cl)c1=O
inhibition: 23.6% (inactive)

CCC(C(=O)N1CCOCC1)n1nc(C)c2sc3ccccc3c2c1=O (configuration not stated)
inhibition: 12.1% (inactive)

O=C(Nc1ccc2nc(-c3ccco3)c(-c3ccco3)nc2c1)N1CCN(c2ccccn2)CC1
inhibition: 84.9% (active)

CN1/C(=C/C(=O)C2CC2)C(C)(C)c2ccccc21
inhibition: 3.3% (inactive)

O=C(N/N=C/c1ccc([N+](=O)[O-])cc1)c1cc(C2CC2)[nH]n1
inhibition: -0.6% (inactive)

O=S(=O)(Nc1cc(Sc2ncn[nH]2)c(O)c2ccccc12)c1ccccc1
inhibition: 56.7% (inactive) | inhibition [1]: -21.5%

CCCC(=O)c1cc2cc(Cl)ccc2oc1=O
inhibition: -2.8% (inactive)

CCn1ccnc1CN(C)C(=O)c1ccc(OC2CCN(CCc3ccccc3)CC2)cc1
inhibition: 6.5% (inactive)

O=C(Nc1ccc2c(c1)OCCO2)c1cccc(Br)c1
inhibition: -4.4% (inactive)

Cc1cc(Cl)ccc1N=C1N=C(N)c2ccccc21
inhibition: -3.2% (inactive)

CCOc1ccc(NC(=S)Nc2cccc3cnccc23)cc1
inhibition: 27% (inactive)

O=C1CSC(c2ccccc2)N1c1nnc(C23CC4CC(CC(C4)C2)C3)s1 (configuration not stated)
inhibition: 1.5% (inactive)

COc1ccc(-c2nnc(SCC(=O)NC(=O)NCc3ccco3)o2)cc1
inhibition: -1.1% (inactive)

Cc1nc2cc(F)ccc2n1C1CCN(S(=O)(=O)c2ccccc2)CC1
inhibition: 5.6% (inactive)

CCOc1ccc(C(CCc2ccccc2)NC(=O)c2ccccc2F)cc1OCC (configuration not stated)
inhibition: 5.7% (inactive)

C=C(C)Cn1c(C2CC(=O)N(Cc3ccccc3)C2)nc2ccccc21 (configuration not stated)
inhibition: -9.9% (inactive)

Cc1cccc(C(=O)O)c1NC(=O)Cc1cccc2ccccc12
inhibition: 9.3% (inactive)

CCCc1ccc(-c2cc(C(=O)N/N=C/c3ccc([N+](=O)[O-])o3)c3ccccc3n2)cc1
inhibition: 27.9% (inactive)

OCCNc1nc(-c2ccccc2)c2cc(Cl)ccc2n1
inhibition: 15.1% (inactive)

CCN(CC)S(=O)(=O)c1cc(C(=O)OCC(=O)Nc2cccc(Br)c2)ccc1F
inhibition: -2.8% (inactive)

O=C1NC(=Nc2ccc(Cl)cc2)/C(=C/c2ccco2)S1
inhibition: 55.3% (active)

COc1ccc(/C=C(/CC(=O)Nc2ccccc2)c2nc3ccccc3s2)cc1
inhibition: 13% (inactive)

Cc1ccc(S(=O)(=O)n2c(=O)oc3ccccc32)cc1
inhibition: -5.8% (inactive)

Cc1c(C(=O)/C=C/c2cccs2)oc2ccc(F)cc12
inhibition: -6.1% (inactive)

CCOc1ccc2nc(Nc3nc4ccc(NC(C)=O)cc4s3)sc2c1
inhibition: 55% (active)

O=C(/C=C/c1ccc(Cl)cc1)N(Cc1ccccc1)c1ccccn1
inhibition: 22.8% (inactive)

O=C(NCCCN1CCOCC1)c1sc2cc([N+](=O)[O-])ccc2c1Cl
inhibition: 67.7% (active)

CCOC(=O)C1CCN(C(=O)Nc2ccc3nc(-c4ccco4)c(-c4ccco4)nc3c2)CC1
inhibition: 83.1% (active)

O=[N+]([O-])C(=c1ccc2c(c1)N1C3=C(CCCC3)CC3CCCCC31N=2)[N+](=O)[O-] (configuration not stated)
inhibition: 51.6% (active) | inhibition [1]: 92.8%

COc1cc(/C=C/c2ccc3c(Br)cc(Br)c(O)c3n2)ccc1O
inhibition: 56.6% (active)

Cc1cc(OCC(O)CN2CCCC2)ccc1C(C)C (configuration not stated)
inhibition: -5.6% (inactive)

COCC(=O)N(Cc1nc2sc(C)c(C)c2c(=O)[nH]1)C1CCCCC1
inhibition: 4.2% (inactive)

COc1ccc(Cl)cc1NC(=O)c1ccc2c(SCC(=O)O)c3c(nc2c1)CCCC3
inhibition: 12.3% (inactive)

N#CC1=C2SCN(c3ccccc3)CN2C(=O)CC1c1cccs1 (configuration not stated)
inhibition: 74% (inactive) | inhibition [1]: 42.2%

Cc1ccc(S(=O)(=O)c2cnc3cc(C)nn3c2N)cc1
inhibition: 9.4% (inactive)

CC(C)CC(=O)Nc1nnc(SCC(=O)NCc2ccc3c(c2)OCO3)s1
inhibition: 6% (inactive)

COc1cccc(C(C(=O)NC(C)(C)C)N(C(=O)CCC(=O)Nc2cc(C)on2)C(C)(C)C)c1OC (configuration not stated)
inhibition: -7.6% (inactive)

O=C(c1csc2c1CCCC2)N1CCN(c2ccccc2)CC1
inhibition: -0.9% (inactive)

COc1ccc(-c2nn(-c3ccccc3)cc2C(=O)N/N=C/c2ccc([N+](=O)[O-])o2)cc1
inhibition: 50.6% (inactive) | inhibition [1]: 11.4%
